An excerpt weighted towards active compounds, which were near 8% of everything screened.
HT1080NT lethal – qHTS for induction of synthetic lethality in tumor cells producing 2HG: qHTS for the HT-1080-NT fibrosarcoma cell line. HT-1080-NT fibrosarcoma viability, CellTiter-Glo ATP luminescence, 48 h. AID 686970, 2013. 360,000 compounds, 1.6% hits. Potency, µM (titrated, usually from 46.1 µM), for the others: at the top dose activity, negative = less viability, most hits filed as cytotoxic;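 further: NT is the 2HG producing partner of a matched IDH1 knockdown line; 0% = DMSO-treated cells and -100% = media-only wells without cells; nearly all actives have a fitted effect of over 55% in size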
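HT-1080-NT; 750 cells/well; 5% FBS RPMI; 48 h compound, 37 degrees C; CellTiter-Glo luminescence; curve fitting and curve-class assignment.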
HT1080 IDH1KD tx – qHTS for induction of synthetic lethality in tumor cells producing 2HG: qHTS for the HT-1080-IDH1KD cell line; HT-1080 IDH1 knockdown viability, ATP luminescence, 48 h; Potency, µM (series often up to 46.1 µM), for inactives: at the top dose activity, negative = toxicity, most hits filed as cytotoxic; 360,000 compounds, 2% hits;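 further: 0% = DMSO wells and -100% = cell-free medium wells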
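Assay cells: HT-1080 with IDH1 knockdown, 750 per well, RPMI/5% FBS. Exposure: 48 h at 37 °C following 2 h pre-incubation. Read: CellTiter-Glo luminescence; fitted concentration-response, curve class assigned.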
MCF10A rereplic – A quantitative high throughput screen for small molecules that induce DNA re-replication in MCF 10a normal breast cells | MCF 10A DNA re-replication, Hoechst nuclear intensity, 48 h | 350,000 compounds, 2.9% hits | Potency, µM (highest dose often 46.1 µM), for the others: top-dose activity, positive = re-replication, most hits filed as activators; further: % of control where 0% means no effect; nearly all actives have a fitted effect of over 50% in size
SW480 rerep – A quantitative high throughput screen for small molecules that induce DNA re-replication in SW480 colon adenocarcinoma cells; SW480 DNA re-replication, Hoechst DNA content imaging, 48 h; Potency, µM (top dose mostly 46.1 µM), without a hit: top-dose re-replication activation, hits mostly activators; 340,000 compounds, 1.8% hits; further: % of control where 0% means no effect; nearly all actives have a fitted effect of over 55% in size
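Treated cells incubate 48 hr (37 C, 5% CO2), are stained 40 min with Hoechst, and nuclear fluorescence is enumerated; a rise in nuclei with high DNA signal marks re-replication.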
KB-V1 MDR tox – qHTS assay for MDR1-selective chemotherapeutics: Primary screen using the drug-selected MDR subline cells KB-V1. KB-V1 MDR cells viability, CellTiter-Glo, 72 h. Potency, µM (top dose mostly 46.1 µM), usual class: cytotoxic. 400,000 compounds, 3.4% hits; further: on the % scale 0 is the no-effect control and ±100 the full control effect; nearly all actives have a fitted effect of over 60% in size
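Following 72 h at 37 degrees C with compound, KB-V1 cell viability was read by CellTiter-Glo luminescence, medium being phenol-red-free DMEM plus 10% FBS; concentration-response parameters came from normalized, curve-fitted qHTS data.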
KB-3-1 tox – qHTS assay for MDR1-selective chemotherapeutics: Primary screen using the parental adenocarcinoma cell KB-3-1 | Potency, µM (doses to about 46.1 µM), actives largely listed as cytotoxic | 400,000 compounds, 1.4% hits | KB-3-1 viability, CellTiter-Glo ATP luminescence, 72 h | AID 1347075, 2019; further: on the % scale 0 is the no-effect control and ±100 the full control effect; nearly all actives have a fitted effect of over 60% in size
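Here the drug-naive KB-3-1 line serves as comparator for MDR sub-line selectivity; cells received compound titrations, 72 h at 37 °C, then CellTiter-Glo readout.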
* hit, by the source's call; i = inactive; ? = inconclusive; / = not tested or not shown; ! = repeats disagree; [ ] = remark or other dose. The call rests on the fitted dose curve; in most records, active means well fitted curve in the direction sought with a large enough effect; inconclusive means small, poorly fitted or top-dose-only effect, or another doubt; inactive means no such curve, though single readings can be large; an effect the other way counts as inactive or inconclusive. Potency means the concentration at half of the fitted maximal effect.

SMILES | HT1080NT lethal | HT1080 IDH1KD tx | MCF10A rereplic | SW480 rerep | KB-V1 MDR tox | KB-3-1 tox
COCCCn1c(=O)/c(=C\c2ccccc2OC(C)C)s/c1=C(/C#N)C(=O)Nc1ccc(C(=O)O)cc1 | -12% | -21% | 26µM* | ? | i | i
CCn1c(SCC(=O)NCCc2ccccc2)nnc1-c1cccs1 | -4% | 5% | 1% | -10% | 21µM* | i
Cn1cnc([N+](=O)[O-])c1S(=O)(=O)c1ccc(Cl)cc1 | 9.2µM* | 6.5µM* | 9.2µM* | ? | i | i
CCOC(=O)Cc1ccc(NC(=O)Nc2cc3c(cc2N2CCCCC2)n(C)c(=O)n3C)cc1 | / | / | / | / | i | i
CC(C)Cn1c(N)c(C(=O)COC(=O)c2cc(C3CC3)nc3ccccc23)c(=O)n(C)c1=O | 21µM* | ? | -8% | 21% | ? | ?
CCOc1ccc(N=C2SCCCN2C(=O)c2c(CC)noc2C)cc1 | 5% | 7% | 3% | -4% | / | /
C=CCn1cnc2c(c1=O)c1nc3ccccc3nc1n2/N=C/c1cc(OC)c(OC)c(OC)c1 | ? | ? | ? | -1%[9.22 µM] | ? | i
O=C(CSc1nnc(-c2cccc(Cl)c2)o1)N1CCc2ccccc21 | / | / | / | / | ? | i
COc1ccc(-n2nc(C(=O)Nc3ccc(OC)c(OC)c3)c3c4ccccc4n(C)c3c2=O)cc1 | 9% | 0% | ? | 16µM* | ? | ?
COc1ccc(C=NNC(=O)CCCCC(=O)NN=Cc2ccc(OC)cc2)cc1 | -2% | -2% | 10% | -16% | ? | i
Cc1ccc(-c2noc(CC(=O)c3ccc([N+](=O)[O-])cc3)n2)cc1 | 0% | 0% | 11% | -2% | 16µM* | i
COc1ccc(/C=N/NS(=O)(=O)c2ccccc2)cc1OS(=O)(=O)c1ccc(C)cc1 | -5% | -4% | ? | ? | 18µM* | i
Cc1cccc(NC(=O)CSc2nc(-c3cccs3)cc(C(F)(F)F)c2C#N)c1C | / | / | / | / | i | i
O=C(NNC(=O)c1cccc(Cl)c1)NNC(=O)c1cccc(Cl)c1 | -2% | ? | -1% | 28% | i | i
Cc1ccc(C)n1-c1ccc(C(=O)Nc2ccccc2)cc1 | -5% | 0% | ? | ? | i | i
C/C(=N\NC(=O)c1cccc(Cl)c1)C1C(=O)c2ccccc2C1=O | 13µM* | 8.2µM* | ? | 3.7µM* | 9.2µM* | 23µM*
COc1ccc(OC)c(C2C=C(c3ccc(C)c(C)c3)Nc3nnnn32)c1 (configuration not stated) | ? | ? | ? | 7.3µM* | 6.5µM* | 6.5µM*
COc1cc(NC(=O)COc2ccc(Cl)cc2)ccc1-c1cc2ccccc2oc1=O | ? | ? | 7.3µM* | ? | ? | ?
O=C(N/N=C/c1cccs1)c1cccc2cc[nH]c12 | ? | 16µM* | 20% | 0% | 21µM* | i
CCc1cccc(C)c1NS(=O)(=O)c1cc2[nH]c(=O)c(=O)[nH]c2cc1C | / | / | / | / | ? | i
Cc1cc(NS(=O)(=O)c2ccc(NC(=O)COc3cc(C)c(Br)cc3C(C)C)cc2)no1 | / | / | / | / | i | i
O=C(NC1CCN(C(=O)N2c3ccccc3Sc3ccccc32)CC1)c1ccco1 | ? | 21µM* | ? | ? | i | ?
COc1ccc(-c2ccc3[nH]c4c(c3c2)CCN2C(=O)[C@@H]([C@H](C)O)[C@@H](N(C)C(=O)Nc3cc(Cl)cc(Cl)c3)C[C@@H]42)cc1 | ? | 15% | / | / | i | ?
COc1cc(C2C(C#N)=C(N)N(N(C)C)C3=C2C(=O)CC(C)(C)C3)ccc1O (configuration not stated) | 3% | 11% | -5% | 3% | i | i
COc1ccc(N=C2S/C(=C\c3cc(C)n(C)c3C)C(=O)N2CC(C)C)cc1 | -5% | -9% | -2% | -5% | 2.6µM* | i
SMILES | HT1080NT lethal | HT1080 IDH1KD tx | MCF10A rereplic | SW480 rerep | KB-V1 MDR tox | KB-3-1 tox
CC1(C)Cc2c(sc3nnn(Cc4ccc(Cl)cc4)c(=O)c23)CO1 | 4% | -1% | 27% | 20% | 6.5µM* | ?
Cc1ccc(C(=O)NCC(=O)OCC(=O)c2ccccc2)s1 | 0%[9.24 µM] | 9% | 0% | -38% | ? | i
CC(=O)NS(=O)(=O)c1ccc(NC(=O)CC23CC4CC(CC(Br)(C4)C2)C3)cc1 | 13% | 19% | 4% | -6% | i | i
CC(=O)c1cccc(NC(=O)Nc2sc3nc4n(c(=O)c3c2C)CCC(C)CC4)c1 (configuration not stated) | / | / | / | / | ? | i
Cc1ccc(OCCNc2ccc(S(=O)(=O)N3CCCC3)cn2)cc1 | -21% | -24% | 58% | 21µM* | ? | i
CCC(C)(C(=O)NC1CCCCC1)N(Cc1ccco1)C(=O)c1ccc2c(c1)OCO2 (configuration not stated) | -1% | -5% | 0% | -2% | 12µM* | i
Cn1c(Cn2nnc3ccccc32)nnc1SCC(=O)N1c2ccccc2Sc2ccccc21 | ? | ? | ? | 4% | 16µM* | i
COc1ccc(-n2nnnc2-c2cnc(N3CCCC3)nc2C(F)(F)F)cc1 | -3% | -21% | ? | -1% | 5.2µM* | 18µM*
COc1ccc(-n2c(=O)c3c4c(sc3n(Cc3cc(C)ccc3C)c2=O)CN(C(C)=O)CC4)c(OC)c1 | / | / | / | / | i | i
CCCCN(CC)S(=O)(=O)c1ccc(C(=O)N(CCCN(C)C)c2nc3cc(C)cc(C)c3s2)cc1 | 21µM* | ? | 0% | -43% | 26µM* | ?
CCOC(=O)C(c1ccccc1)C(Nc1ccccc1)c1ccccn1 (configuration not stated) | 6% | -10% | -3% | -13% | ? | i
COc1ccc(-n2ncc(N(C)n3cccc3)c(Cl)c2=O)cc1 | 10% | 17% | 2% | -6% | i | i
Cn1c(-c2cccc([N+](=O)[O-])c2)[n+](C)c2ccccc21 | -1% | -25% | 7% | 2% | i | i
Cc1ccccc1CNC(=O)c1sc2ncnc(N(C)C3CCCCC3)c2c1C | / | / | / | / | ? | i

Screens as filed in PubChem.
